Source: PubChem BioAssay (National Center for Advancing Translational Sciences (NCATS))
D1 agonist: activates the human D1 dopamine receptor; activation, % at 2 µM; HEK293 T-REx D1 cells, calcium flux, agonist mode; AID 504660; actives 1% (n = 360,000); note: 0% is about no effect
Target sequence (P21728 whole entry, looked up): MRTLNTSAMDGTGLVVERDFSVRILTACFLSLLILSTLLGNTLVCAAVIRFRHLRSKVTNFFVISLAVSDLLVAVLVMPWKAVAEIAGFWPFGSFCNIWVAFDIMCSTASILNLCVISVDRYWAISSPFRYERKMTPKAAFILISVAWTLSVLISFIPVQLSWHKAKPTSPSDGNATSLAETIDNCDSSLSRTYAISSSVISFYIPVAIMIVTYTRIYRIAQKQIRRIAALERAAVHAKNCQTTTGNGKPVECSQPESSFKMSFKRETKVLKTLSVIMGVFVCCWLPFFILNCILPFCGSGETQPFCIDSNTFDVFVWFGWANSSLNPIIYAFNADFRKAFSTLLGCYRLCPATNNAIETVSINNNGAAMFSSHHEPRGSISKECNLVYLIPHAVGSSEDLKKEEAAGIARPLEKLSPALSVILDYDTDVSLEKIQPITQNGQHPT
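Tetracycline-induced HEK293 TREx D1 cells, force-coupled to calcium signalling, were dye-loaded with a no-wash calcium kit. Compound was pin-added after a 10 s baseline. Fluorescence was read kinetically at 1 cycle/s for 180 s, with calcium rises flagged as agonism.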
TRHR ag: TRH receptor (human) agonism | TRHR cells, calcium flux fluo-8, FDSS agonist mode | actives 0.18% (n = 360,000) | activation, % at 2 µM; note: 0% is about no effect
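TRHR-expressing cells loaded with fluo-8 calcium dye; 23 nL library compound pin-transferred, kinetic FDSS fluorescence (Ex 480/Em 530) recorded about 180 s for agonist-induced calcium release, before a 10 nM TRH EC20 addition for potentiator mode.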
D1 potentiator: potentiators of human D1 dopamine receptor. HEK293 TREx D1 cells, calcium flux, dopamine EC20 potentiation. potentiation, % at 10 µM. actives 0.036% (n = 360,000). AID 504651; in the data active = potentiation above about 30%; note: 0% is about no effect
TRHR enhancer: allosteric enhancers of human TRH receptor | TRHR cells, fluo-8 calcium fluorescence, EC20 TRH enhancement | enhancement, % at 2 µM | actives 0.66% (n = 360,000); in the data active = enhancement above about 30%; note: 0% is about no effect
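TRHR-expressing cells loaded with fluo-8 calcium dye were read kinetically (ex 480/em 530) during compound addition, then stimulated with an EC20 of TRH (10 nM final). Enhancement of the Gq-mediated intracellular calcium response was scored.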
D1 antagonist: blocks dopamine activation of the human D1 receptor | P21728 | HEK293 TREx D1 cells, calcium flux, dopamine EC80; hits give low values | activity change, negative = inhibition, % at 10 µM | actives 3.2% (n = 360,000) | AID 504652; in the data active = activity change below about -30%; note: % is set by controls: 0 for no effect and ±100 for the full control effect
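HEK293 T-REx cells expressing inducible, force-coupled D1 receptor; no-wash Ca dye, 30–90 min RT. Cmpd → 180 s read at 1 Hz → EC80 DA → 180 s read.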
The depositor's hits bear a star; ! = not confirmed by another sample. Hits are enriched below; roughly 4.7% of the tested compounds scored in any of these assays. Cut-off read from the data, not from the text of the source, unless noted: active = activation above about 30%; inactive = the rest.

How did Cc1ccc(N(Cc2cccs2)C(=O)c2ccc(Br)o2)cc1 do in these assays?
D1 agonist: 8; TRHR ag: 0; D1 potentiator: -2; TRHR enhancer: -11; D1 antagonist: -19

What do the screens show for `CCO[C@@H]1OC(C(=O)N2CCN(C)CC2)=C[C@H](C2CCCCC2)[C@H]1CCCO`?
D1 agonist: -4; TRHR ag: 0; D1 potentiator: -3; TRHR enhancer: 1; D1 antagonist: 2

What do the screens show for `Oc1ccc(N=Nc2n[nH]c(-c3ccccc3)n2)cc1`?
D1 agonist: 0; TRHR ag: 0; D1 potentiator: 1; TRHR enhancer: 8; D1 antagonist: 0

How did Cc1ccc(OCCC(=O)OCC(=O)Nc2ccc3c(c2)OCO3)cc1 do in these assays?
D1 agonist: 4; TRHR ag: 0; D1 potentiator: -6; TRHR enhancer: -3; D1 antagonist: -64*

What do the screens show for `CSc1nn(Cc2ccc(F)cc2)c(N(C(C)=O)C(C)=O)c1S(=O)(=O)c1ccccc1`?
D1 agonist: 0; TRHR ag: 0; D1 potentiator: 1; TRHR enhancer: 3; D1 antagonist: -1

What do the screens show for `CNC(=S)N(Cc1cc2cc(C)cc(C)c2[nH]c1=O)C1CCCC1`?
D1 agonist: 1; TRHR ag: 0; D1 potentiator: -1; TRHR enhancer: 7; D1 antagonist: 16

What do the screens show for `O=C(CSc1nnnn1C1CC1)N1CCN(Cc2ccccc2F)CC1`?
D1 agonist: 2; TRHR ag: 0; D1 potentiator: 1; TRHR enhancer: -5; D1 antagonist: -34*

How did c1ccc(CC2CCN(c3ncnc4sccc34)CC2)cc1 do in these assays?
D1 agonist: 38*; TRHR ag: 1; D1 potentiator: -8; TRHR enhancer: -9; D1 antagonist: -29

How did CCc1ccc(NC(=O)Cn2c(=O)n(CCC(=O)NCCc3ccc(Cl)cc3)c(=O)c3ccccc32)cc1 do in these assays?
D1 agonist: 2; TRHR ag: 0; D1 potentiator: -1; TRHR enhancer: -1; D1 antagonist: -16

Results for COc1ccc(NC(=O)CN2C(=O)C(C)(C)c3ccccc32)cc1Cl ?
D1 agonist: 4; TRHR ag: 0; D1 potentiator: -1; TRHR enhancer: 0; D1 antagonist: -50*

Results for CCCc1cc(C(=O)NCc2ccco2)no1 ?
D1 agonist: 0; TRHR ag: 0; D1 potentiator: -9; TRHR enhancer: -2; D1 antagonist: -35*

What do the screens show for `Oc1ccc(Br)cc1C1C=C(c2ccc3c(c2)OCO3)NC(c2c(F)cccc2Cl)N1` (configuration not stated)?
D1 agonist: 19; TRHR ag: 1; D1 potentiator: -4; TRHR enhancer: -2; D1 antagonist: -56*

Results for CC(=O)Nc1sc2c(c1-c1nc3ccccc3s1)CCN(C(C)C)C2 ?
D1 agonist: 74*; TRHR ag: 130*; D1 potentiator: 9; TRHR enhancer: -4; D1 antagonist: -13

Results for Cc1ccc2occ(-c3cc(-c4ccc(F)cc4)nc4c3COc3ccc(F)cc3-4)c(=O)c2c1 ?
D1 agonist: -1; TRHR ag: 0; D1 potentiator: -6; TRHR enhancer: 6; D1 antagonist: -8

What do the screens show for `O=C(CCn1nc(-c2ccc(Cl)cc2)c2ccccc2c1=O)Nc1ccc(OC(F)(F)F)cc1`?
D1 agonist: -1; TRHR ag: -2; D1 potentiator: 2; TRHR enhancer: 0; D1 antagonist: -4

Results for Cn1c(=O)c(Oc2ccc(Cl)cc2)c(O)c2ccccc21 ?
D1 agonist: 2; TRHR ag: 0; D1 potentiator: 3; TRHR enhancer: 9; D1 antagonist: 5
